Screening data (PubChem)
AGP1 TOR yeast: alters AGP1-GFP fluorescence in TOR pathway yeast screen | S. cerevisiae AGP1-GFP multiplex flow cytometry, 3 h; GFP as percent of DMSO wells | GFP response vs DMSO, % at 10 µM | 0.02% of 320,000 active | AID 2066;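 active = GFP response relative to DMSO above a set limit, near screen average plus 3 SD, cut at about 150% in these data; inconclusive = fewer than 70 cells counted for the yeast strain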;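 also: median GFP channel fluorescence of the gated AGP1 strain per well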
CIT2 TOR yeast: yeast TOR pathway CIT2-GFP modulation | S. cerevisiae CIT2-GFP strain, flow cytometry, 3 h; 100 means same as DMSO wells | GFP response vs DMSO, % at 10 µM | 0.065% of 320,000 active;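 active = GFP response relative to DMSO above a set limit, near the screen mean plus 3 SD, cut at about 150% in these data; inconclusive = Fewer than 70 cells measured for a yeast strain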;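 also: ratio of well median GFP fluorescence to mean of DMSO wells on the plate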
RPL19A TOR yeast: modulators of TOR pathway RPL19A-GFP in S. cerevisiae. percent response vs DMSO, % at 10 µM. AID 2025. S. cerevisiae RPL19A-GFP strain, flow cytometry, 3 h; stronger effect = lower value. 0.3% of 330,000 active;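 active = percent response vs DMSO below 50%; inconclusive = fewer than 70 events counted for the yeast strain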;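 also: median channel GFP fluorescence of the barcoded RPL19A-GFP strain; ratio of sample median GFP to plate DMSO average so 100% = DMSO; lower means less RPL19A-GFP as with rapamycin TOR inhibition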
DSG3 Ab inh: blocks pemphigus antibody binding to human desmoglein-3 | P32926 | DSG3-coupled beads, scFv-anti-DSG3-GFP binding, flow cytometry; stronger effect = lower value | binding (percent of control), % at 10 µM | 0.48% of 310,000 active | AID 588358;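 active = binding more than 3 SD below its plate's average and above zero; inconclusive = below that plate limit but binding exactly zero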;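 also: hits lower antibody fragment binding to DSG3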
Target sequence (P32926 whole entry, looked up, the tested form may be a part): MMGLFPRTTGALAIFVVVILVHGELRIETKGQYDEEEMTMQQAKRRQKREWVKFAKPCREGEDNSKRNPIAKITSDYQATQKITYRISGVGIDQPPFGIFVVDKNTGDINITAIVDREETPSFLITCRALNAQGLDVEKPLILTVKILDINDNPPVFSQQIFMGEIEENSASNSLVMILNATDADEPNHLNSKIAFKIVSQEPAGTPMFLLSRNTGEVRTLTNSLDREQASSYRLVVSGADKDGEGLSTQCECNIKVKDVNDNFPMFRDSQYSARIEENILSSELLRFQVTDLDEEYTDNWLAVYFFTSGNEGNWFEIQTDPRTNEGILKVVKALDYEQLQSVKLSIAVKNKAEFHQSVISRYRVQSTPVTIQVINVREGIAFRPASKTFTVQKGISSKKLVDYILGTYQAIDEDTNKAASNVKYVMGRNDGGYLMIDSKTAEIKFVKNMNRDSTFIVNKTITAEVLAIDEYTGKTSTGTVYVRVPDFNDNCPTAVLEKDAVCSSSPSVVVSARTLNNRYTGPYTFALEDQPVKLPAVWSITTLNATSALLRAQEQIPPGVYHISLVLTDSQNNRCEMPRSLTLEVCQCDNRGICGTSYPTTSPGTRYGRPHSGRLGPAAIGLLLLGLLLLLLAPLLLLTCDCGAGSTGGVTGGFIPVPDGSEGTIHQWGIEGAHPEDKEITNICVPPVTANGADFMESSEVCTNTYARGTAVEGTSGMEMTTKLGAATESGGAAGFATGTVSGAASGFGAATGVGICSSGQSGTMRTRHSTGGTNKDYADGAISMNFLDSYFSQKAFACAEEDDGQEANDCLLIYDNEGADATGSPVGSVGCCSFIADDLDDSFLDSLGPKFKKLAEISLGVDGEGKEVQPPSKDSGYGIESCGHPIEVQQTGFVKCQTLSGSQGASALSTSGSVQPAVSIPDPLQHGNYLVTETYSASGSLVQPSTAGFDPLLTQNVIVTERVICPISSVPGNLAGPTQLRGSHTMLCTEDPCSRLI
LAP4-GFP MLPCN: yeast TOR pathway LAP4-GFP modulation | AID 2023 | GFP response vs DMSO, % at 10 µM | 0.34% of 320,000 active | S. cerevisiae LAP4-GFP multiplex, flow cytometry GFP, 3 h; median GFP as percent of DMSO wells;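 active = GFP response vs DMSO above a set limit, about the screen mean plus 3 SD, cut at about 150% in these data; inconclusive = under 70 cell events counted for the yeast strain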
MEP2 TOR yeast: alters MEP2-GFP fluorescence in TOR pathway yeast screen; S. cerevisiae MEP2-GFP strain, flow cytometry GFP, 3 h; 100% = DMSO control level; GFP response vs DMSO, % at 10 µM; 0.51% of 330,000 active; AID 2016;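 active = GFP response versus DMSO above a set limit, roughly screen mean plus 3 SD, cut at about 180% in these data; inconclusive = fewer than 70 cells counted for a yeast strain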;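 also: median GFP fluorescence of the barcode-gated MEP2-GFP cells per well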
An asterisk follows results filed as active; ? = inconclusive; nt = no result given; + = active, no number; [ ] = dose if it differs, or a comment. Shown are actives, neighbours in structure and some others; about 1.2% of the full set was active somewhere.

SMILES | AGP1 TOR yeast | CIT2 TOR yeast | RPL19A TOR yeast | DSG3 Ab inh | LAP4-GFP MLPCN | MEP2 TOR yeast
CCC(CC)NC(=O)Cc1ccc(F)cc1 | 250.6*[may fluoresce green] | +[may fluoresce green] | 266.8 | 105.9 | 921.3*[may fluoresce green] | +[may fluoresce green]
COc1cccc(C(=O)Nc2ccccc2)c1 | 102.5 | 102.2 | 94.7 | 102.4 | 93.1 | 100.2
S=c1[nH]nc(-c2ccccn2)n1/N=C/c1ccc(Br)s1 | 103.6 | 104.9 | 105.2 | 65.3* | 99.6 | 109.3
CCOc1ccc(C=NNc2ccc(S(=O)(=O)Nc3ccccc3C(=O)O)cc2[N+](=O)[O-])cc1 | 104.1 | 105.0 | 103.4 | 89.4* | 97.5 | 108.4
CCCCC1=CC2=CC(=O)C(C)(OC(=O)CC)C(=O)C2=CO1 (configuration not stated) | ? | ? | 35.4*[may fluoresce violet] | 94.6 | 52.4 | 260.1*[may fluoresce violet]
CCCc1nnc(SCC(=O)N2CCCCC2)n1CC1CCCO1 (configuration not stated) | 31.1 | ? | 65.2 | nt | 95.9 | 200.3*[may fluoresce violet]
CCN1C[C@@H]2[C@@H]3C(=O)N(C)C(=O)[C@@H]3[C@](CC)(C1=O)N2C(=O)c1ccc(Cl)cc1 | nt | nt | nt | 101.5 | nt | nt
Cc1ccc(NS(=O)(=O)c2ccc(CCC(=O)N3CCOCC3)cc2)cc1 | 22.2 | 109.4 | 60.3 | nt | 90.9 | 180.9*
Cc1c(C(=O)NCCSCc2cccc(C(F)(F)F)c2)cnn1-c1ccc(F)cc1 | 16.7 | 66.0 | 71.1 | nt | 152.6* | 95.8
COc1ccc(F)cc1C(=O)C1CCCN(Cc2cnc(N3CCCC3)s2)C1 (configuration not stated) | 105.6 | 97.6 | 97.7 | 100.7 | 102.7 | 104.5
CN(C)c1ccc(/C=C/c2ccc3ccccc3n2)cc1 | 82.2 | 84.1 | 102.0 | 107.3 | 100.1 | 109.2
O=C(C1=C(O)C(=O)N(c2ncccn2)C1c1ccc(F)cc1)c1ccco1 (configuration not stated) | nt | nt | 43.3*[may fluoresce violet] | 108.7 | nt | 506.2*[may fluoresce violet]
CC1(C)Cc2cccc(OCC(=O)Nc3ccccc3N3CCOCC3)c2O1 | ? | ? | 15.7*[may fluoresce violet] | 99.0 | 103.0 | ?
CCC(=O)Nc1cccc(C(=O)N(Cc2ccccc2)Cc2ccccc2)c1 | 107.3 | 102.5 | 107.2 | 109.5 | 102.3 | 105.3
O=C(Nc1nnc(-c2ccc3c(c2)CCCC3)o1)c1c(F)cccc1F | 95.7 | 87.9 | 89.9 | nt | 95.6 | 83.2
CCOc1ccc(NC(=O)COc2cccc3c2CCN(Cc2cccnc2)C3=O)cc1 | 101.5 | 114.3 | 98.3 | 104.7 | 105.7 | 117.8
COc1ccc(N2CCN(C(=O)COCc3cc(-c4ccc5c(c4)OCO5)on3)CC2)cc1 | 110.4 | 94.1 | 98.9 | 71.3* | 115.2 | 109.4
Cc1cc(=O)oc2c3c(cc(OCC(=O)Nc4ccc(CCO)cc4)c12)OC(C)(C)CC3 | ? | ? | 40.7*[may fluoresce violet] | 100.9 | 90.4 | 209.4*[may fluoresce violet]
COC(=O)c1cccc(-n2c(CCC(=O)O)ccc2-c2cccs2)c1 | 99.5 | 83.9 | 94.7 | 97.0 | 156.7* | 95.1
CC(Oc1ccc(Cl)cc1)C(=O)Nc1ccc(S(=O)(=O)N2CCOCC2)cc1 (configuration not stated) | 25.8 | ? | 58.4 | ? | 93.2 | 275.4*[may fluoresce violet]
Cc1ccc(CSCC(=O)N2CCOCC2)cc1 | ? | ? | 56.1 | 97.3 | 72.3 | 235.7*[may fluoresce violet]
CC1CC1C(=O)OCc1cc(=O)n2cc(Br)ccc2n1 (configuration not stated) | 80.1 | 88.0 | 88.7 | 112.8 | 98.8 | 84.2
Cc1nn(-c2ccccc2)nc1-c1nnc(-c2ccc(C(F)(F)F)cc2)o1 | 108.5 | 108.8 | 97.5 | 75.7* | 129.3 | 97.3
CCCn1c(N)c(C(=O)CSc2nncs2)c(=O)[nH]c1=O | 98.4 | 95.4 | 100.7 | 82.6 | 100.8 | 96.8
Cc1c(CC(C)C)nc(N)c(C#N)c1-c1ccccc1 | 28.9 | 123.3 | 67.1 | 108.2 | 101.5 | 350.2*
SMILES | AGP1 TOR yeast | CIT2 TOR yeast | RPL19A TOR yeast | DSG3 Ab inh | LAP4-GFP MLPCN | MEP2 TOR yeast
CCc1cc(/C(Cc2csc(C)n2)=N/O)c(O)cc1O | nt | ? | 44.4*[may fluoresce violet] | 104.1 | 90.7 | 209.2*[may fluoresce violet]
CCN1CCN(C(=O)COCc2cc(-c3ccc4c(c3)OCO4)on2)CC1 | 87.7 | 88.8 | 95.2 | 101.5 | 98.3 | 100.5
C#CCOCCOCCOCCNc1nc(N2CCN(C(=O)[C@H](CCCCN)n3cc([C@@H](N)CC(C)C)nn3)CC2)nc(N2CCN(C(=O)[C@H](Cc3ccc(O)cc3)n3cc([C@@H](N)CC(C)C)nn3)CC2)n1 | 94.2 | 99.4 | 100.1 | nt | 113.1 | 92.5
CCOC(=O)c1ccc(NC(=O)Nc2ncccc2C)cc1 | 93.5 | 81.3 | 110.7 | 96.1 | 99.4 | 100.8
CC(=O)Nc1nnc(CCS(=O)(=O)c2ccc(C)c(C)c2)s1 | 107.8 | 101.9 | 107.4 | 6.1* | 94.6 | 99.0
Cc1ccc(NC(=O)c2cccnc2)cc1C | 97.3 | 106.5 | 107.2 | 15.5* | 88.4 | 105.6
O=C(COC(=O)c1ccc2c(c1)OCO2)Nc1ccccc1Cl | 90.6 | 86.4 | 90.8 | 100.3 | 97.7 | 102.3
CSc1nc(N(C)CCO)c2sc3nc(-c4ccco4)c4c(c3c2n1)CCC4 | 94.8 | 95.4 | 94.5 | 101.5 | 97.9 | 97.3
CCOc1cc(/C=N\NC(=O)c2ccc(C)nc2)ccc1OC(=O)c1ccc(F)cc1 | 97.5 | 113.7 | 103.2 | 65.7* | 82.1 | 100.9
CCN(C(=O)CSc1nnnn1-c1ccc(Cl)cc1)C1CCS(=O)(=O)C1 (configuration not stated) | 91.6 | 90.8 | 91.8 | 102.9 | 89.6 | 88.4
O=c1cc(O)nc(SCc2ccc(Cl)cc2)[nH]1 | 17.7 | ? | 56.7 | 104.5 | 104.9 | 352.4*[may fluoresce violet]
O=c1oc2cc(O[C@@H]3OC[C@@H](O)[C@H](O)[C@H]3O)ccc2c2ccccc12 | 111.0 | 110.9 | 95.0 | 93.0 | 111.9 | 98.9
COc1ccccc1CCC(=O)Nc1nccs1 | 102.4 | 105.2 | 100.8 | 95.7 | 97.7 | 99.4
CNC(=S)N/N=C/c1c(C)nn(-c2cccc(Cl)c2)c1Cl | 94.5 | 99.5 | 100.3 | 27.3* | 101.0 | 102.1
CCc1cc(C(=O)Cc2ccccn2)c(O)cc1O | 13.7 | ? | 62.9 | 96.6 | 72.8 | 269.6*[may fluoresce violet]
N#Cc1c(N)c2ccccn2c1C(=O)c1ccc(Br)cc1 | 96.4 | 98.1 | 105.9 | ? | 100.5 | 109.0
Cc1cc2cc(CNC(=O)Nc3ccccc3)ccc2[nH]1 | 98.7 | 99.8 | 98.5 | 76.2* | 89.2 | 99.2
CC(C)(NC(=O)c1ccccc1)c1nc2ccccc2s1 | 84.3 | 94.8 | 97.3 | 98.9 | 134.9 | 91.7
COc1ccccc1Oc1coc2c(CN3CCN(C)CC3)c(O)ccc2c1=O | ? | ? | 63.1 | 106.5 | 88.8 | 224.9*[may fluoresce violet]
CCOc1ccc(-c2noc(CCCC(=O)NCC3CCCO3)n2)cc1OC (configuration not stated) | 96.8 | 96.7 | 95.9 | 108.6 | 92.0 | 93.8
CCn1cc([N+](=O)[O-])c(=O)c2cc(F)c(N3CCOCC3)cc21 | ? | ? | 60.7 | 109.5 | 65.2 | 254.9*[may fluoresce violet]
COc1ccc(OC)c(C(=O)COC(=O)c2cccnc2SC)c1 | nt | nt | nt | 100.9 | nt | nt
O=C(Nc1ccccc1)NN1CC(=O)N(c2ccc(Cl)cc2)CC1=O | 97.6 | 95.5 | 96.8 | 108.7 | 103.3 | 101.0
CCOC(=O)N1CCN(C(=O)CCc2ccc(S(=O)(=O)NCCc3ccccc3)cc2)CC1 | 108.2 | 152.6* | 108.5 | 92.5 | 161.1* | 193.1*
